In PubChem BioAssay AID834 (PCMD, 2007):
The whole screen tested about 85,000 compounds, of which about 120 (0.14%) were called active.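 The calls were made as follows: active = inhibition above 20%; inactive = inhibition below 20%.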 For the sample, actives were picked, then their nearest neighbours and some compounds at random.

Test: clotrimazole potentiators killing Candida biofilms, primary screen, with clotrimazole, Alamar Blue (AID 834);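 also: preformed 24 hr biofilms exposed to compound for 48 hr; 0% = biofilm without compound and 100% = blank killed by clotrimazole plus chlorhexidine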
Settings: C. albicans biofilm + clotrimazole, at 6 µM, stronger effect = higher value

Structure (SMILES)	inhibition
COc1ccc(S(=O)(=O)Nc2ccc3oc(C)c(C(C)=O)c3c2)cc1	-2.16% (inactive)
CCOc1c(Br)cc(/C=C2\C(=O)N(CCC#N)N=C2C)cc1OC	-1.46% (inactive)
Cc1nnc(SCC(=O)NC2CCCC2)s1	1.39% (inactive)
COc1cc(C)c(C(C)C)cc1S(=O)(=O)n1ccnc1	1.15% (inactive)
CCCn1c(C)cc(C(=O)COC(=O)c2c(C)nn(-c3ccccc3)c2C)c1C	-1.14% (inactive)
CCc1cccc(C)c1N(C(=O)Cn1c(CO)nc2ccccc21)C(C)COC (configuration not stated)	2.34% (inactive)
O=C1Nc2cc(Cl)c(Cl)cc2N(O)N1c1cc(Cl)cc(Cl)c1	-1.77% (inactive)
COc1ccc(S(=O)(=O)NCc2ccc(C(=O)N(C)Cc3ccco3)cc2)cc1	4.38% (inactive)
CCn1c2ccccc2c2cc(NC(=S)N3CCOCC3)ccc21	5.56% (inactive)
C=CCn1c(-c2ccc3[nH]c(C)c(C)c3c2)n[nH]c1=S	0.31% (inactive)
Cc1ccc(-c2noc(CSc3nnc(-c4ccncc4)n3-c3ccc(F)cc3)n2)cc1	5.84% (inactive)
Cc1ccc(C(=O)N/N=C/c2sc(=O)n(Cc3cccc(C(=O)O)c3)c2Cl)cc1	8.24% (inactive)
CC1CCCN(C(C(=O)Nc2ccc(C(C)C)cc2)c2ccc3c(c2)OCO3)C1 (configuration not stated)	6.31% (inactive)
CCCCCCNCCn1cnc2c(N)ncnc21	8.75% (inactive)
CCOC(=O)c1c(NC(=O)CSc2nnc(CNc3ccc(C)cc3C)o2)sc(C)c1C	0.89% (inactive)
O=C(Nc1ccccc1-c1nnn(CC(=O)N2CCCc3ccccc32)n1)c1cccc(Cl)c1	-4.65% (inactive)
O=c1[nH][nH]c(C(F)(F)F)c1C=NCc1ccccc1Cl	-3.59% (inactive)
COC(=O)c1ccccc1Sc1c(/C=N/OCc2ccc(Cl)cc2)c(C(F)(F)F)nn1C	-1.64% (inactive)
O=P(O)(CP(=O)(c1ccccc1)c1ccccc1)c1ccccc1O	7.77% (inactive)
O=C(NCC1CCCO1)c1ccc2ccccc2n1 (configuration not stated)	2.84% (inactive)
S=c1[nH]nc(-c2ccc(Cl)cc2)n1CC1CCCO1 (configuration not stated)	7.93% (inactive)
Fc1ccccc1/C=C1\CCCC2=C1Nc1ncnn1C2c1ccccc1F (configuration not stated)	56.5% (active)
Cn1c2c(c(=O)n(C)c1=O)C(c1cccc([N+](=O)[O-])c1)Nc1ccccc1O2 (configuration not stated)	6.05% (inactive)
CCNc1nc(NC(C)C)nc(OCCOC(=O)c2ccccc2)n1	2.57% (inactive)
COc1c(F)c(F)c(C(=O)O)c(Nc2ccccc2C)c1F	0.13% (inactive)

Structure (SMILES)	inhibition
CC(C)(C)n1nnnc1C(c1ccc(Cl)cc1)N1CCSCC1 (configuration not stated)	6.98% (inactive)
CCOc1cccc(C(=O)Nc2nnc(-c3cccs3)s2)c1	5.64% (inactive)
COC(=O)c1ccc(CSc2nnc(NC(C)C)s2)cc1	8.02% (inactive)
Cc1ccccc1-n1c(C)cc(/C=C2\NC(=O)NC2=O)c1C	2.93% (inactive)
O=C(NC(C(=O)NCCN1CCOCC1)C12CC3CC(CC(C3)C1)C2)C1CCCCC1 (configuration not stated)	-1.05% (inactive)
COc1ccc(CN2CCCCC2C)cc1OC (configuration not stated)	0.38% (inactive)
CC(C)Nc1ncnc2c1nnn2Cc1ccccc1	-1.71% (inactive)
Cc1ccc(-c2cc(C(=O)NCC3CCCO3)c3ccccc3n2)o1 (configuration not stated)	5.01% (inactive)
CCOC(=O)N1CCN(Cc2nc(N)nc(Nc3ccc(C)cc3)n2)CC1	4.91% (inactive)
Oc1ccc(-c2onc3ccc(Cl)cc23)cc1	3.22% (inactive)
CCC(C)NC(=O)c1ccccc1NC(=O)c1ccccc1N(C)S(C)(=O)=O (configuration not stated)	-0.05% (inactive)
COC(=O)[C@@H](NC(=O)Nc1cc(Cl)ccc1C)C(C)C	10.7% (inactive)
CCOC(=O)c1sc(NC(=O)CSc2nc(C)cc(C(F)(F)F)n2)c(C#N)c1C	4.2% (inactive)
CCCc1cc(=O)[nH]c(SCC(=O)c2cc(C)n(CCC)c2C)n1	9.55% (inactive)
COC(=O)c1ccc(Sc2ccc(F)cc2)c(N)c1	2.2% (inactive)
O=C(CSc1nnc(-c2cccs2)n1Cc1ccccc1)N1CCc2ccccc2C1	6.37% (inactive)
COc1ccc(CCNS(=O)(=O)c2ccc(F)cc2)cc1OC	0.3% (inactive)
COC(=O)c1cccc(-n2[nH]nnc2=S)c1	-3.99% (inactive)
COc1ccc(CCN2C(=O)C3CC=C(C)CC3C2=O)cc1OC (configuration not stated)	1.85% (inactive)
COc1ccc(CN(Cc2ccco2)S(=O)(=O)c2ccc(S(=O)(=O)N3CCCC3)cc2)cc1	1.45% (inactive)
COc1ccc(NC(=O)Cn2c(=O)n(Cc3ccco3)c(=O)c3ccccc32)cc1	7.9% (inactive)
Cn1c(Cc2cccc3ccccc23)nnc1SCC(=O)N1CCN(c2cccc(Cl)c2)CC1	2.35% (inactive)
CCCCNS(=O)(=O)c1ccc(S(=O)(=O)n2cnc3ccccc32)cc1	0.82% (inactive)
CC(=O)Nc1ccc(NC(=O)CSCc2cnn(-c3ccccc3)c2-n2cccc2)cc1	5.53% (inactive)
CCOC(=O)c1c(NC(C)=O)sc2c(O)c(Br)ccc12	7.32% (inactive)

Structure (SMILES)	inhibition
CCC(C)NC(=O)CCCc1ccccc1 (configuration not stated)	5.94% (inactive)
CC/C(O)=N\S(=O)(=O)c1ccc(N=NN(C)C)cc1	3.86% (inactive)
O=C(COC(=O)c1n[nH]c2ccccc12)NCc1ccccc1	1.24% (inactive)
COc1ccc(OC)c(-n2nnnc2SCC(=O)Nc2cc(C)ccc2OC)c1	4% (inactive)
COC(=O)c1sccc1-n1cccc1C(=O)C(=O)N1CCCCC1	6.37% (inactive)
COc1ccc(Br)cc1CN1CCN(C(=O)c2cccc(OC)c2OC)CC1	-0.18% (inactive)
NC1=NC(=O)C2(COC(c3ccccc3Cl)OC2)S1 (configuration not stated)	14.2% (inactive)
CCN(CC)C(=O)CN(c1cccc(OC)c1)S(=O)(=O)c1ccc(C)cc1	3.27% (inactive)
CCOC(=O)c1cnc(SCC(=O)Nc2ccccc2C(=O)OC)nc1N	4.94% (inactive)
CC(C)CC(=O)Nc1cc(C(F)(F)F)ccc1N1CCOCC1	1.97% (inactive)
Cc1noc(COc2ccccc2OCc2onc(C)c2Cl)c1Cl	-3.84% (inactive)
O=C1C(Cl)=C(N2CCOCC2)C(=O)N1c1ccccc1	3.34% (inactive)
COc1ccc(Nc2ncc(C(=O)N3CCN(c4ccccc4OC)CC3)c3ccccc23)cc1	10.1% (inactive)
C=C(Cl)COC(=O)C1C2C=CC(C2)C1C(=O)O (configuration not stated)	6.89% (inactive)
Cc1ccc(-n2ccc(=O)c(C(=O)O)n2)cc1	2.26% (inactive)
Cc1ccc(CNC(=O)COc2ccc(S(=O)(=O)NC(C)C)cc2)cc1	4.65% (inactive)
COc1ccc(Nc2cc(=O)oc3ccccc23)cc1	5.52% (inactive)
CC1(C)NC(=O)N(CCCCSc2ccc(Cl)cc2)C1=O	4.05% (inactive)
Cc1nn(Cc2ccccc2)c2c1C(c1ccccc1)C(C#N)=C(N)O2 (configuration not stated)	4.23% (inactive)
CCn1c(SCC(=O)Nc2ccc(OC)c(OC)c2)nnc1-c1c[nH]c2ccccc12	2.3% (inactive)
CN1C(=O)C(CC(N)=O)N(NC(=O)c2ccc(Cl)cc2)C1=S (configuration not stated)	7.03% (inactive)
Cc1cccc(N2CCN(C(c3ccc(N(C)C)cc3)c3nnnn3C(C)(C)C)CC2)c1C (configuration not stated)	4.97% (inactive)
O=S(=O)(NCCc1ccccc1)c1ccccc1	5.09% (inactive)
O=C(CCCn1c(SCC(=O)c2ccccc2)nc2ccccc2c1=O)NCC1CCCO1 (configuration not stated)	0.02% (inactive)
Cc1ccc(NC(=O)N2CCC(c3nc4c(nnn4Cc4c(F)cccc4Cl)c(=O)[nH]3)CC2)cc1	5.75% (inactive)

Structure (SMILES)	inhibition
S=C1NC(c2ccccc2)=NCN1c1ccc(Br)cc1	5.98% (inactive)
Cc1ccc(OC(=O)c2ccccc2C(=O)OCC(F)(F)C(F)F)cc1	-0.38% (inactive)
CCOc1ccc(NC(=O)N(CC(C)C)CC(C)C)cc1	-5.95% (inactive)
Cn1c(-c2sc3cc(C(F)(F)F)cnc3c2-c2ccccc2)n[nH]c1=S	1.53% (inactive)
CC(C)NC(=O)CSc1nnc(COc2ccccc2Cl)o1	5.07% (inactive)
CC(C)(C)C1CCc2c(sc3nc(SCC(N)=O)nc(N)c23)C1 (configuration not stated)	9.53% (inactive)
CC1CCc2c(nc3ncnn3c2Nc2ccc(OC(F)(F)F)cc2)C1 (configuration not stated)	2.5% (inactive)
O=C(NCc1ccccc1)[C@@H]1CSC2c3ccccc3C(=O)N21 (some centres not stated)	-0.55% (inactive)
CCOc1ccc(C(=O)NC(C(=O)NCc2ccccn2)C(C)C)cc1 (configuration not stated)	-4.48% (inactive)
CS(=O)(=O)Nc1ccc(C(=O)N2CCCC2)cc1	6.23% (inactive)
c1ccc(-n2nc3ccccc3n2)cc1	9.8% (inactive)
Cc1cc(SCC(=O)c2ccccc2)nc(SCC(=O)c2ccccc2)n1	9.02% (inactive)
CC(=O)C1=C(C)NC(C)=C(C(C)=O)C1c1cn(-c2ccccc2)nc1-c1cccs1	4.22% (inactive)
CCN(CC)C(=O)CSc1nnc(C2CCCCC2)o1	2.47% (inactive)
O=C1N=C(N2CCCC2)S/C1=C\c1cccc(Br)c1	2.13% (inactive)
CC(C)Oc1ccc(C(=O)NC(C)(C)CO)cc1	0.21% (inactive)
CCn1c(=O)c(=O)n(CC)c2cc(S(=O)(=O)N3CCc4ccccc43)ccc21	1.66% (inactive)
Cc1[nH]n(-c2ccc(Cl)cc2)c(=O)c1/C=N/n1c(C)nc2ccccc2c1=O	7.46% (inactive)
CCN1C(=O)/C(=C2/Sc3ccc(OC)cc3N2C)SC1=Nc1ccc(C)cc1	-3.03% (inactive)
Cc1ccc(Cc2c(C)nc3nc(SCC(=O)NCCN4CCOCC4)nn3c2C)cc1	-3.03% (inactive)
Cc1nnc(SCC(=O)Nc2ncc3c(n2)CC(C)(C)CC3=O)s1	3.95% (inactive)
CC(C)(CNC(=O)c1cc(=O)[nH]c2ccccc12)N1CCOCC1	6.02% (inactive)
